Source: PubChem BioAssay (The Scripps Research Institute Molecular Screening Center)
DAX1 inh-1 = DAX1 (NR0B1) inhibitors, primary screen, cell-based, HEK293, Gal4-DAX1, luciferase luminescence; Nuclear receptor subfamily 0 group B member 1 (Homo sapiens), P51843; HEK293 Gal4-DAX1 luciferase reporter; inhibition, % at 6.75 µM; actives 0.99% (n = 340,000); AID 504766, 2011;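 active = inhibition above the mean over all tested compounds plus 3 SD, cut at about 4.2% in these data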;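 also: 0% = DAX1-transfected cells with DMSO and 100% = empty-vector control cells with DMSO; inhibition shows as a rise in luminescence from relieved DAX1 repression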
Target sequence (P51843 207-470 limits assumed): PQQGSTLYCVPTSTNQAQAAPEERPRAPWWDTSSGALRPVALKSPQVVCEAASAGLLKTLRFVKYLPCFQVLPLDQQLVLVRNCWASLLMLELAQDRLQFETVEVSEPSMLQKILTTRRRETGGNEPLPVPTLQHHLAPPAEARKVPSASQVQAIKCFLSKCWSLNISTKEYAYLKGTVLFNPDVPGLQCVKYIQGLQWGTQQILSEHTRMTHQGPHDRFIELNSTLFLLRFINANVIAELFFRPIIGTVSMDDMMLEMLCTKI
SMARCA2 act = SMARCA2 (BRM) function activators, primary screen, cell-based, luminescence, high throughput; MG213 cells, MMTV-luciferase reporter, dexamethasone, overnight; activation, % at 9.1 µM; actives 1% (n = 370,000); AID 652017, 2013; in the data active = activation above about 7.8%;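 also: 0% = vehicle wells and 100% = reference activator wells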
hgDAF12 agonist = H. glycines DAF-12 receptor agonists, primary screen, cell-based, luminescence, HEK293, GAL4 fusion, UAS-luciferase; Nuclear hormone receptor DAF-12 (Heterodera glycines), GAL4 fusion; HEK293 GAL4-hgDAF12 UAS-luciferase reporter, agonist luminescence; normalized to butyrate control; activation, % at 6.8 µM; actives 1.8% (n = 370,000); AID 687014, 2013;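 active = activation above a cutoff set at the mean of all screened compounds plus 3 SD, cut at about 10% in these data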;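 also: 0% = DMSO wells and 100% = sodium butyrate wells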
ssDAF12 agonist = S. stercoralis DAF-12 nuclear receptor activators, primary screen, cell-based, luminescence, HEK293, GRIP1 co-expression, lit1-tk-luc; Nuclear hormone receptor DAF-12 (Strongyloides stercoralis); HEK293 ssDAF-12/GRIP1 lit1-tk-luc reporter; % of 3 µM dafachronic acid response; activation, % at 6.8 µM; actives 1% (n = 370,000);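 active = activation above the mean over all tested compounds plus 3 SD, cut at about 0.9% in these data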;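 also: 0% = DMSO-only wells and 100% = 3 µM delta7-dafachronic acid wells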
DAX1 inh-2 = DAX1 (NR0B1) inhibitors on StAR promoter, primary screen, cell-based, luminescence, SF-1 (NR5A1), full-length DAX-1; HEK293T StAR-luciferase reporter, SF-1/DAX-1 repression relief; inhibition, % at 6.8 µM; actives 1.1% (n = 370,000); AID 652010, 2013;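 active = inhibition above the mean over all tested compounds plus 3 SD, cut at about 3.6% in these data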;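 also: 0% = DAX-1 cells with DMSO and 100% = cells lacking DAX-1 with DMSO; higher inhibition means more luminescence from relief of DAX-1 repression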
hcDAF-12 act = H. contortus DAF-12 nuclear receptor activators, primary screen, cell-based, luminescence, HEK293, lit1-tk-luc reporter; HEK293 hcDAF-12 lit1-tk-luc reporter; 0% DMSO, 100% Δ7-dafachronic acid; activation, % at 6.8 µM; actives 1.4% (n = 370,000); AID 652067, 2013;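 active = activation above the mean of all tested compounds plus 3 SD, cut at about 5.5% in these data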;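 also: 100% = response to 3 µM Δ7-dafachronic acid high control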
hgDAF12 ag = H. glycines DAF-12 receptor agonists, confirmation, cell-based, luminescence, HEK293, GAL4-LBD fusion; actives 80% (n = 3,300); shares compounds with hgDAF12 agonist; HEK293 GAL4-hgDAF12 luciferase reporter, agonist mode; percent of butyrate response; activation, % at 6.8 µM; AID 743050, 2013;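 active = mean activation over triplicate wells above the hit cutoff derived from the earlier primary screen, cut at about 11% in these data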;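 also: 0% = DMSO low control and 100% = 2 mM sodium butyrate high control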
LXR ag 2 = LXR agonists, Gal4 luciferase reporter, confirmation, counter-screen for hgDAF-12 agonist project, cell-based, luminescence, HEK293, H. glycines campaign; shares compounds with hgDAF12 agonist; 24 h; AID 743051, 2013; 3,300 tested, under 10 active; activation, % at 6.8 µM;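 active = mean activation of the triplicate above a set limit carried over from the primary screen, none filed active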
* marks the source's active call; other numbers are inactive results; nt = no result shown. This is a sample that favours compounds with a hit; in the whole collection about 4.8% have one here.

SMILES	DAX1 inh-1	SMARCA2 act	hgDAF12 agonist	ssDAF12 agonist	DAX1 inh-2	hcDAF-12 act	hgDAF12 ag	LXR ag 2
Cc1cc(C)n2nc(C(=O)Nc3nccs3)nc2n1	1.7	1.6	17.2*	0.2	1.5	3.6	11.8*	0.5
Cc1ccc(/C=N/NC(=O)c2n[nH]c3c2CCCC3)cc1	nt	4.0	2.9	0.2	3.3	3.9	nt	nt
C/C(=N\NC(=O)c1nn(C)c(C)c1Br)c1cccc(NC(=O)c2ccc(F)cc2)c1	2.6	2.4	16.7*	0.1	4.1*	5.0	4.6	0.2
O=C(CC(NC(=O)OCc1ccccc1)c1nn[nH]n1)OCc1ccccc1 (stereo not given)	1.7	4.8	13.4*	0.7	1.8	3.4	10.6*	0.5
Nc1nc(-c2ccc(F)cc2)cs1	0.8	3.7	2.2	-1.3	0.9	1.9	nt	nt
N/C(=N\OC(=O)COc1ccc(Cl)cc1Br)c1ccncc1	1.7	5.0	15.8*	1.3*	2.5	5.0	18.8*	0.7
O=C(O)c1ccc(NC2(C(=O)O)CCCC2)cc1	-0.7	3.4	-0.5	-0.5	2.4	0.1	nt	nt
COc1ccc(CNC(=O)c2ccc(CS(=O)(=O)c3ccc(OC)cc3)o2)cc1	0.7	-2.4	-2.1	-1.5	0.0	0.0	nt	nt
CC(C)(C)c1cc(NC(=O)Nc2ccccc2)no1	2.7	7.0	22.8*	0.0	2.4	5.3	18.9*	0.8
CC(=O)c1sc(NC(=O)C2CCCN2S(=O)(=O)c2ccccc2F)nc1C (stereo not given)	2.4	2.5	1.8	-0.5	1.7	1.1	nt	nt
O=C(N/N=C/c1ccc2c(c1)OCO2)c1ccc(Cl)cc1Cl	-1.5	1.2	4.9	-0.7	-0.2	0.9	nt	nt
COc1ccc2[nH]cc(C(C)c3c[nH]c4ccccc34)c2c1 (stereo not given)	nt	-4.0	1.6	-0.3	-1.2	3.8	nt	nt
Cc1cc(C(=O)Nc2ccc3c(c2)CCC3)ccc1[N+](=O)[O-]	nt	1.0	14.1*	-0.4	1.2	2.2	16.6*	0.7
COCCNC(=O)c1cc(-c2cccs2)on1	3.9	1.2	37.0*	-0.1	1.2	1.5	28.1*	0.4
N/C(=N\NC(=O)c1cccs1)c1cc2cc(Cl)ccc2oc1=O	0.2	5.5	19.4*	-1.5	2.7	4.9	2.3	0.1
O=C(Nc1ccc2c(c1)OCCO2)C1CCC1	0.9	-0.9	2.6	-1.5	-0.3	0.2	nt	nt
CCC(=O)Nc1nc(-c2ccc3c(c2)OCCO3)cs1	1.3	1.4	19.2*	-0.3	2.7	5.0	16.0*	0.7
Cc1occc1C(=O)N/N=C/c1cccc2ccccc12	0.2	2.6	21.1*	1.0*	1.8	5.8*	14.2*	0.5
Cc1nc2sc(-c3ccccc3)nn2c(=O)c1Br	0.5	1.2	16.5*	-0.6	3.4	4.1	17.1*	0.8
C=C(C)CN(CC)C(=O)CCc1nnc(CCCc2ccccc2)o1	1.9	2.4	17.4*	-0.1	1.1	3.7	11.9*	0.3
CC1(C(=O)Nc2ccc3c(c2)OCCO3)CN(S(C)(=O)=O)CC(=O)N1CC(F)(F)F (stereo not given)	nt	-2.8	2.3	-0.9	1.1	-0.7	nt	nt
Cc1ccc(SCCN2CCC(C)CCC2=O)cc1 (stereo not given)	1.8	6.9	14.4*	0.2	1.8	3.5	17.3*	0.6
CCc1cc2cc(C(=O)Nc3ccccc3F)sc2s1	3.5	2.9	14.8*	0.4	3.2	6.4*	17.7*	1.2
COC(=O)CCC(=O)OC1(C)C(=O)C=C2C=C(C3CC3)N(CCc3ccccn3)C=C2C1=O (stereo not given)	1.4	0.6	0.3	-1.1	0.4	-0.7	nt	nt
CCOc1ccc(CCNC(=O)c2cc3ccsc3n2C)cc1OC	nt	-4.9	-1.2	-1.4	-1.3	-3.2	nt	nt
SMILES	DAX1 inh-1	SMARCA2 act	hgDAF12 agonist	ssDAF12 agonist	DAX1 inh-2	hcDAF-12 act	hgDAF12 ag	LXR ag 2
c1ccc(CSc2nnc3ccc(-c4cccs4)nn23)nc1	1.2	-0.3	3.7	-2.0	0.3	0.6	nt	nt
O=C(Nc1cccc([N+](=O)[O-])c1)c1cc2ccccc2cc1O	-7.1	-10.2	-6.0	-1.6	-3.1	-1.9	nt	nt
Cc1ccc(NC(=O)CSc2ccc(-c3ccc(-n4cccn4)cc3)nn2)c(C)c1	0.3	-1.9	4.0	-1.1	-0.6	-1.5	nt	nt
C/C(=N\NC(=O)c1ccccc1)c1cccc(Br)c1	1.7	2.3	14.4*	0.3	1.0	2.9	7.0	0.3
O=C(CN1C(=O)c2cccc3cccc1c23)NCc1ccc2c(c1)OCO2	0.3	-4.4	-1.6	-1.7	0.0	-2.5	nt	nt
O=C(Nc1ccc2nc3ccccc3nc2c1)c1ccccc1	0.6	4.2	15.7*	0.8	3.0	4.5	14.5*	1.0
CCOC(=O)N1CCN(C(=O)C[C@H]2C[C@@]3(C(=O)OC)C(=C[C@H](COCc4ccccc4)O[C@@H]3C)N(Cc3ccc(Cl)cc3Cl)C2=O)CC1	nt	-4.0	-2.4	-2.2	-0.4	-4.3	nt	nt
CCOc1ccc(NC(=O)CC2S/C(=N/N=C3CCCCCC3)NC2=O)cc1 (stereo not given)	0.3	-0.3	-1.1	-1.5	-0.4	-0.7	nt	nt
O=C(N/N=C/c1cccc([N+](=O)[O-])c1)c1ccc2c(c1)OCCO2	0.9	4.6	15.5*	-0.1	2.1	2.6	12.3*	0.7
Cn1ccs/c1=N\C(=O)Nc1cccc(Cl)c1	1.0	3.3	16.2*	0.4	3.0	2.3	11.2*	0.5
CC(=O)N1[C@@H](CO)[C@@H](c2ccc(-c3cccc(F)c3)cc2)[C@@H]1CNCC1CCC1	nt	-0.3	-0.3	-0.5	0.5	-0.1	nt	nt
Cn1c(CNc2nc3ccccc3n2CCN2CCCCC2)nc2ccccc21	1.7	-3.7	-1.8	-1.3	-0.1	-1.5	nt	nt
CCOC(=O)Nc1ccc(S(=O)(=O)N2CCC(c3nc4ccccc4[nH]3)CC2)cc1	1.3	-2.0	-1.3	-1.4	-1.2	-0.7	nt	nt
